According to ChEMBL document CHEMBL3988442, “University of Dundee, Small-Polar-MMV Screening Library” (2021):
The campaign covered roughly 48,000 compounds. About 13,000 (27%) showed an effect of 50% or more. Some of the results follow.

Test system: Wolbachia pipientis
Assay: Anti-Wolbachia Cell-Based Screen
Type: functional
Set-up: scale not given: in the data most compounds retested in dose-response had high values
Conditions: 5 µM

| SMILES | Percent Effect |
| --- | --- |
| CCc1cnc(C)nc1NCC(O)CN1CCCCCC1 (stereo not given) | -1.473% |
| CC(NCc1cnc(C2CCC2)s1)c1ccccc1-n1cccn1 (stereo not given) | -10.15% |
| CC(NCc1cccc(NC(=O)C2CCCCC2)c1)c1cnn(C)c1 (stereo not given) | 104.4% |
| Cc1oncc1C(=O)N1CCC2(CCN(Cc3ccccn3)C2=O)C1 (stereo not given) | -15.28% |
| Cc1nc(CNC(=O)NCC(O)c2cccc(Cl)c2)cs1 (stereo not given) | -14.28% |
| O=C(Nc1nc2c(s1)CN(S(=O)(=O)C1CC1)CC2)c1c(F)cccc1F | -9.469% |
| COc1ccccc1OCCCc1cc(C)nc(N)n1 | -105.6% |
| COc1cccc(COCC(=O)NC2CCN(CC(N)=O)CC2)c1 | 5.2% |
| O=C(Cc1cccs1)N1CCOCC1c1ccccc1 (stereo not given) | -1.023% |
| CN(C)Cc1nn(C)c2c1CN(C(=O)Nc1cccc(F)c1)C2 | -15.2% |
| Cc1nc(C(NC(=O)C2CCCC2)c2ccccc2F)no1 (stereo not given) | -17.79% |
| NCCO[C@H]1C[C@@H](O)C12CCN(Cc1c(F)cccc1F)CC2 | -12.61% |
| CN1CCOCC12CCN(Cc1nccs1)CC2 | 7.326% |
| Cc1ccc(C(=O)NS(C)(=O)=O)cc1-n1cccc1 | 119% |
| CC(NC(C)(C)CN)c1ccccc1 (stereo not given) | -0.2011% |
| CC(C)c1nc(O)c2nnn(C[C@@H]3CCCN(Cc4ccsc4)C3)c2n1 | 123.6% |
| FC(F)(F)c1ccnc(N2CCCC(N3CCOCC3)C2)c1 (stereo not given) | 3.517% |
| Cc1nc(CC2CCCN(Cc3nc4ccccc4c(=O)[nH]3)C2)no1 (stereo not given) | -3.308% |
| Cc1cc(-c2nc(-c3ccccn3)nn2C2CCN(C)CC2)nc(C)n1 | -5.062% |
| CCc1nnc2n1CC(CNc1cnc3ccccc3n1)CC2 (stereo not given) | -8.213% |
| COc1ccc(NC(=O)C2OC(c3cccs3)=NN2C(C)=O)cc1OC (stereo not given) | 133.2% |
| Cc1nc(CN2C[C@@H](NC(=O)C3CCC3)[C@H]3COC[C@H]32)cs1.O=C(O)C(F)(F)F | -15.38% |
| CC(=O)N1CCCC1C(=O)NCCOc1ccc(C(C)C)cc1 (stereo not given) | 97.98% |
| CCCN(CC1COc2ccccc2O1)C(=O)CCN1C(=O)CCC1=O (stereo not given) | 23.62% |
| Cc1nc(C)c(CC(=O)NCc2ccc(F)cc2F)s1 | 12.14% |
| N[C@H]1CN(CCOc2ccc(F)cc2)C[C@@H]1C1CC1 | -23.63% |
| CC(C)(C)c1cn(C2CCN(C(=O)c3cncnc3)CC2)nn1 | 8.941% |
| CCOCC(O)CN1CCN(C(=O)CC(C)C)CC1 (stereo not given) | -1.349% |
| CC(NS(N)(=O)=O)c1ccc(OCc2ccc(F)cc2)cc1 (stereo not given) | 111.6% |
| CC(C)C(=O)NCc1cccc(N2CCCCC2=O)c1 | -5.894% |
